High-throughput results: PubChem BioAssay, National Center for Advancing Translational Sciences (NCATS)
Shiga inhibitor: blocks Shiga toxin action in Vero cells; AID 2315; Vero cells, Shiga toxin protein synthesis inhibition reporter; 290,000 tested, 9.2% active; inhibition, % at 38.7 µM; in the data active = inhibition mostly above about 28%, no sharp cut-off; inactive = mostly below about 43%
Pf growth 48h: inhibits P. falciparum growth in the first generation, 48 h. AID 504832. P. falciparum luciferase growth in erythrocytes, 48 h. 310,000 tested, 5.9% active. Potency, µM (highest dose often 28.7 µM), most hits filed as inhibitors
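First compound was added to culture medium, then infected red cells at 0.1% parasitemia and 2% hematocrit (final). After incubation at 37 C under 5% CO2, luciferase detection reagent was dispensed and light output recorded.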
Pf growth 96h: P. falciparum growth inhibition at 96 hour, primary screen for plastid delayed-death inhibitors; AID 504834; Potency, µM (top dose mostly 28.7 µM), actives largely listed as inhibitors; P. falciparum luciferase reporter growth, 96 h; 320,000 tested, 6.9% active
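Readout is luminescence from an integrated firefly luciferase in P. falciparum. Red cells, 2% hematocrit and 0.05% parasitemia final, were cultured with compound through two parasite generations (96 hours) at 37 C, 5% CO2.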
AMA1-RON2 inh: AMA1-RON2 (P. falciparum) interaction inhibition. AID 720542. 360,000 tested, 0.2% active. Potency, µM (titrated, usually from 58.2 µM), most hits filed as inhibitors. AlphaScreen AMA1-biotinylated RON2 peptide binding; also: nearly all actives have a fitted effect of over 45% in size
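AMA1 (3D7) with his tag at 25 nM final met compounds first, then biotinylated RON2 peptide at 25 nM; detection used donor plus acceptor beads, 10 µg/mL apiece, read by AlphaScreen after 30 min at room temperature.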
CHX counter: counter-screen hit for Shiga toxin inhibitors, cycloheximide. cell reporter, cycloheximide protein synthesis inhibition counterscreen. 300,000 tested, 12% active. AID 2314. max response, %; in the data active = max response mostly above about 13%, no sharp cut-off; inactive = mostly below about 14%; also: read at 38.3 µM for the half of the compounds with a filed dose
HCV inhibitor: inhibitors of hepatitis C virus infection; Huh7.5.1 HCVcc-Cre infection, luciferase reporter, 44 h; Potency, µM (highest dose often 41.8 µM), actives largely listed as inhibitors; 340,000 tested, 3.4% active; AID 651820
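Reporter virus HCVcc-Cre (~0.5 moi) infects cells exposed to compound; seeding density 1,000 cells/well with 4 h settling beforehand. Luminescence, 15 sec read, taken 44 h post-infection following a 15 min RT substrate incubation.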
Numbers stand for hits; n = inactive; u = inconclusive; x = not tested or not shown; [ ] = dose if it differs, or a comment. Shown are actives, neighbours in structure and some others; about 21% of the full set was active somewhere. Unless noted, calls follow the shape of the dose curve; as a rule, active = well fitted curve in the direction sought with a large enough effect; inconclusive = small, poorly fitted or top-dose-only effect, or another doubt; inactive = no such curve, though single readings can be large; an effect the other way counts as inactive or inconclusive.

SMILES | Shiga inhibitor | Pf growth 48h | Pf growth 96h | AMA1-RON2 inh | CHX counter | HCV inhibitor
CCN(CC)Cc1cc(Nc2c3ccccc3nc3c4ccccc4n(C)c23)cc(CN(CC)CC)c1O | x | x | x | 11.2µM | x | u
CCCc1cc(C(=O)Nc2ccc(C)cc2)no1 | 126.8 | x | n | n | 33.9 | n
O=C(Cc1ccc(-n2cccc2)cc1)NC1CCCCCC1 | n | n | 15µM | n | n | n
CN(c1ccccc1)S(=O)(=O)c1ccc(Cl)c(C(=O)NCC(c2ccco2)N2CCCC2)c1 (centres undefined) | x | u | u | n | x | u
Cc1cccc(-c2noc(-c3csc([C@@H]4C[C@H](O)[C@@H](CO)O4)n3)n2)c1 | x | x | x | n | x | x
O=C1CC(=C(c2ccccc2)c2ccccc2)C(=O)N1CCCCN1CCN(c2ccccc2)CC1 | n | x | 3.3µM | u | n | 1µM
Cc1ccc(-n2cc(CN3CCC(O)(c4ccccn4)CC3)c(-c3ccc(F)cc3)n2)cc1 | n | 4.7µM | 2.3µM | n | n | u
O=C(NC1CCCN(CCc2ccccc2)C1)C1CCCC1 (centres undefined) | n | n | u | n | n | n
CCNS(=O)(=O)c1ccc(NC(=O)c2ccc(Cn3cc([N+](=O)[O-])cn3)o2)cc1 | n | u | u | n | n | n
O=C(NCc1ccc2c(c1)OCO2)Nc1ccc(Cl)cc1 | n | n | u | n | 25 | n
COc1ccc(NC(=O)CSc2nc(C)cc(C)n2)c([N+](=O)[O-])c1 | n | n | n | n | n | n
O=C(COC(=O)c1ccc([N+](=O)[O-])o1)c1ccccc1 | n | n | u | n | n | n
NC(=O)c1ccsc1NC(=O)CSc1nnc(NC2CC2)s1 | x | x | x | n | x | n
Cc1nn(CC(=O)NCCCN2CCC(Cc3ccccc3)CC2)c(=O)c2cc(-c3ccccc3)nn12 | n | u | 4.1µM | n | n | u
COc1ccc(Cl)cc1S(=O)(=O)NC(C)c1cnn(-c2ccccn2)c1C (centres undefined) | x | x | x | n | x | x
COc1ccc(NC(=O)CSc2nc3ccccc3c(=O)n2CCCN2CCOCC2)c(OC)c1 | n | u | u | n | n | n
COC(=O)[C@]12CCCCC=C1N(Cc1cccc3ccccc13)C(=O)[C@H](CC(=O)N1CCSCC1)C2 | x | x | x | n | x | x
C[C@@H]1CN(Cc2nc(-c3cccs3)no2)C[C@H](C)O1 | n | n | n | n | n | n
COC(=O)c1sccc1NC(=O)c1cc2c(s1)CCCC2 | n | n | x | n | 13 | n
CCOC(=O)N1CCN(CC(O)COc2ccc3c(c2)CCC3)CC1 (centres undefined) | n | n | n | n | n | n
CC(C)(C)NC(=S)N1CCC(C(=O)c2ccc(Cl)cc2)CC1 | x | n | 3.3µM | n | n | u
CC(=O)Nc1cccc(-c2csc(NCc3ccccc3)n2)c1 | n | u | 10µM | u | 11 | n
CC1CCC2C(C)C(=O)OC3OC4(C)CCC1C32OO4 (centres undefined) | n | 0.0033µM | n | n | n | n
CC[N+]1(C)CCC(O)(c2ccc(OC)cc2)C(C(=O)c2ccc(OC)cc2)C1 (centres undefined) | x | x | x | n | x | u
COc1ccc(C2CC(=O)c3cnc(N4CCN(Cc5ccccc5)CC4)nc3C2)cc1 (centres undefined) | n | 11.7µM | n | n | n | u
SMILES | Shiga inhibitor | Pf growth 48h | Pf growth 96h | AMA1-RON2 inh | CHX counter | HCV inhibitor
C=CCNc1nc(N)c(C(=O)c2ccc3c(c2)OCO3)s1 | 86.7 | n | n | n | 25.7 | u
O=C(CSc1nc2ccccc2c(=O)n1CCCN1CCOCC1)NCCc1ccccc1 | x | x | x | n | x | n
COc1ccc(OC)c(N)c1 | n | 9.28µM | 16.5µM | u | n | n
O=C1/C(=C\c2cc3c(cc2Cl)OCO3)N2CCC1CC2 | n | n | 5.9µM | n | n | n
Cn1cc(CN2CCCC(CO)(Cc3ccccc3)C2)c2ccccc21 (centres undefined) | n | 12µM | n | n | n | u
CCn1cc(C2=NC(CC(C)C)CO2)c2ccccc21 (centres undefined) | n | n | n | n | 22 | 10µM
CCCOc1ccc(C(=O)O/N=C(\CC)c2ccc(C)cc2)cc1 | n | n | n | n | n | n
Cc1ccc(C)c(OCCNc2ncccc2[N+](=O)[O-])c1 | n | n | n | n | n | n
CSc1ccc(S(=O)(=O)NCC(=O)OCC(=O)N2CCC(C)CC2)cc1[N+](=O)[O-] | x | u | n | n | x | n
Cc1cccc(NC(=O)CCNS(=O)(=O)c2cccc3nsnc23)c1 | n | n | u | n | n | n
COc1ccc(NC(=O)c2cc3c(-c4ccc(OC)c(OC)c4)nn(C)c3s2)cc1OC | 100 | x | n | n | 51 | u
Cc1ccc(CNC(=O)C23CN(Cc4ccccc4)CC2C(c2ccc([N+](=O)[O-])cc2)=NO3)cc1 (centres undefined) | n | 11.7µM | u | n | n | n
CC(=O)c1sc(NC(=O)c2c(F)cccc2F)nc1-c1ccccc1 | n | n | n | n | n | n
C=CCNC(=S)NNC(=O)c1ccc2c(c1)OCO2 | n | n | n | n | n | n
Cc1ccc(S(=O)(=O)N2CCC(C(=O)Nc3ccccc3N3CCCC3)CC2)c(C)c1 | x | 9.28µM | u | n | x | u
O=C(NC1CCC1)C1CCC(=O)N(Cc2ccc(Cl)cc2)C1 (centres undefined) | x | x | x | n | x | x
COc1cc(Cl)ccc1OCc1cc(C(=O)N2CCCCCC2)no1 | 74.3 | n | u | n | 32.2 | n
C=CCNC(=S)N1CCC(C(=O)c2ccc(C)cc2)CC1 | n | n[0.00184 µM] | n | n | n | n
COc1ccc(NC(=O)/C=C/c2cc(OC)c(OC)c(OC)c2)cn1 | n | n | n | n | n | n
COc1ccc(CCNC(=O)c2nonc2N)cc1 | 46 | n | n | n | 21 | n
COC(=O)c1cc(-c2ccccc2)sc1N | 58.4 | x | n | n | 26.2 | 2µM
COC(=O)c1cc(C)[nH]c2c(C)cc3nc4ccccc4c3c12 | n | u | u | n | n | 10µM
C/C(CC(=O)Nc1ccc(N(C)C)cc1)=N\NC(=O)Cc1csc(N)n1 | 48 | u | n | n | 19 | n
CCc1nc2c(OCc3ccc4c(c3)OCO4)cccn2c1N(C=O)Cc1ccccc1 | x | x | x | n | x | x
COc1ccc(CN2CCCC(CO)(Cc3ccc(F)cc3)C2)cc1C (centres undefined) | n | 15µM | u | n | n | n
SMILES | Shiga inhibitor | Pf growth 48h | Pf growth 96h | AMA1-RON2 inh | CHX counter | HCV inhibitor
COc1ccccc1-c1nnc(NC(=O)C(C)Sc2nncn2C)s1 (centres undefined) | n | n | n | n | n | n
COc1ccc(C(=O)Nc2ccc(CN3CCS(=O)(=O)CC3)cc2)cc1 | n | n | n | n | n | n
COc1ccc(/C=C2/SC(=S)N(CCCC(=O)Nc3ccc(O)cc3)C2=O)cc1OC | n | n | 11.7µM | n | n | u
COc1ccc(-c2cc3c(=O)n(CC(=O)NCc4ccccc4OC)ncn3n2)cc1 | n | n | n | n | n | n
COc1ccc(/C(N)=N/OC(=O)CN(C)S(=O)(=O)c2ccccc2)cc1 | n | n | n | n | n | n
O=C1OC(Nc2cc(Br)cc3cccnc23)c2ccccc21 (centres undefined) | n | n | n | n | n | n
CC(C)Nc1nnc(SCC(=O)c2c(N)n(Cc3ccccc3)c(=O)n(C)c2=O)s1 | n | u | 9.28µM | n | n | n
